# Screens as filed in PubChem BioAssay.
# Most compounds without a hit are left out; they make up all but 4.1% or so of the library.
# CHT inh = inhibits the human high affinity choline transporter. B-score at 10 µM. 310,000 tested, 0.86% active. CHT-expressing cells, membrane potential dye, choline response; hits give low values;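 active = B-score over 3 SD under the library average, and starting fluorescence ratio not unusually high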;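 also: choline stimulus applied at its EC90 after an EC20 pre-addition; B-score computed on integrated fluorescence ratio after choline addition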
# MEKK2mut PB1 HTS = signal of MEK5 binding to mutant human MEKK2 PB1 domain; bead flow cytometry, Alexa488-MEK5 binding to MEKK2 mutant; percent response, % at 10 µM; 290,000 tested, 0.35% active; in the data active = percent response above about 24%, passing the limit was not always enough
# Mot1-301 SUMO = blocks SUMOylation pathway, rescuing yeast Mot1-301 growth; S. cerevisiae Mot1-301 growth rescue, ATP luminescence, 38.5C; percent above DMSO median, 100 means doubled; growth rescue, % at 18.8 µM; 320,000 tested, 1% active;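 active = every valid replicate shows activation above 250% relative to neutral control wells; inactive = the rest, any valid replicate at or below 250%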;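 also: OY570 slx delta 5 strain wells were the positive control but not used for scaling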
# CHT PAM = human CHT allosteric activation. AID 488977. CHT-expressing cells, membrane potential dye, choline EC20; hits give high values; LV-AA mutant CHT in HEK293 cells. Q9GZV3. 310,000 tested, 0.49% active. B-score at 10 µM;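 active = initial fluorescence not abnormally high and integrated response B-score, plate-corrected, over 3 SD above library mean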
# MEKK3 PB1 HTS = modulators (inhibitors or enhancers) of MEK5 binding to human MEKK3 PB1 domain. bead-based flow cytometry, Alexa488-MEK5 binding to MEKK3; actives lie on both sides; 0 = blocked by unlabeled MEK5, 100 = vehicle. AID 1529. Q99759. binding response (% of control), % at 10 µM. 290,000 tested, 1.4% active;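 active = binding response more than 3 SD above or below the average of its plate-row segment, actives on both sides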;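 also: Alexa488 bead fluorescence after subtracting the streptavidin-only scavenger bead signal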
# Target sequence (Q99759 whole entry, looked up, the tested form may be a part): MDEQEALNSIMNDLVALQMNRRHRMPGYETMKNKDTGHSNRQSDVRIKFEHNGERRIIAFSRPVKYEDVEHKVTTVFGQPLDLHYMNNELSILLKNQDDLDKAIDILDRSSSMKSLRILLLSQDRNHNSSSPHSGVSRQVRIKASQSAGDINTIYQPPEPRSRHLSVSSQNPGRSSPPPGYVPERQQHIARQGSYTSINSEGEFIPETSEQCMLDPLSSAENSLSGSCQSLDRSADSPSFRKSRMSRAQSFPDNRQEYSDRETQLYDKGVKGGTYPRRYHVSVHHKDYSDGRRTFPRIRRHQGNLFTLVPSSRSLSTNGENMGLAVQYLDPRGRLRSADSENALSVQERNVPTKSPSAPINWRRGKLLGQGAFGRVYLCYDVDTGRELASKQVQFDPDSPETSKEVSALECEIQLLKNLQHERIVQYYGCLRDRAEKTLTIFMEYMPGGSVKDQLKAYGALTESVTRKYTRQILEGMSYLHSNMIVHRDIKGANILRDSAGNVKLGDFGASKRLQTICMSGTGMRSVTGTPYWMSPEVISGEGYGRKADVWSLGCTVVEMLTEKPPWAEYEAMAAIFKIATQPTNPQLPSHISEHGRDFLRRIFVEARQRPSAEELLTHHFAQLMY
# MEKK2wt PB1 HTS = raises or lowers MEK5 binding to wildtype human MEKK2 PB1 domain; binding response (% of control), % at 10 µM; 290,000 tested, 1.1% active; bead flow cytometry, Alexa488-MEK5 binding to MEKK2 WT; actives lie on both sides; in the data active = binding response below about 67% or above about 130%
# CHT act confirm = confirmation of human choline transporter (CHT) activators | CHT-expressing cells, membrane potential dye fluorescence (FDSS); % of choline EC20–EC90 response window; HEK293 expressing CHT LV-AA mutant; choline added at its EC20 | shares compounds with CHT PAM | AID 504833 | 2,500 tested, 91% active | activation, % at 10 µM;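 active = primary screen active, with duplicate mean activation above negative control mean plus 3 SD, cut at about 11% in these data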
# HEK293 MP dye = CHT activator counter-screen hit in parental HEK293 cells | membrane potential dye fluorescence (FDSS); measured after EC20 choline addition | 2,500 tested, 62% active | ratio readout change at 10 µM, hits read low | shares compounds with CHT PAM;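 active = duplicate-averaged ratio beyond 3 SD from buffer wells, up or down, though filed actives are nearly all decreases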
# * hit, by the source's call; i = inactive; . = no result shown.
SMILES,CHT inh,MEKK2mut PB1 HTS,Mot1-301 SUMO,CHT PAM,MEKK3 PB1 HTS,MEKK2wt PB1 HTS,CHT act confirm,HEK293 MP dye
Cc1cccc(NS(=O)(=O)c2cccs2)c1,i,-3,84,i,93,91,.,.
O=C1CCC(C(=O)N(Cc2cccs2)C2(C(=O)NC3CCCCC3)CCCCC2)N1 (configuration not stated),i,-14,-1,7*,90,81,31*,i
CCCCn1c(N2CCC(Cc3ccccc3)CC2)nc2c1c(=O)[nH]c(=O)n2C,i,8,-6,i,104,100,19*,i
CN1CCN(C(=O)CSc2ccc(C(F)(F)F)cc2[N+](=O)[O-])CC1,i,-3,4,i,96,95,.,.
CCC(=O)N(C)CCc1cc2c(c(OC)c1/C=N/NC(=O)[C@H]1C[C@@H]1c1ccccc1)OCO2,i,17,-5,i,106,99,.,.
COC(=O)C1=C(C)N(Cc2ccccc2)C(=NCc2ccc(OC)cc2)N[C@H]1c1cccc(F)c1,i,5,-18,i,105,133,20*,i
CN(C)CCN(Cc1cccs1)S(=O)(=O)c1csc(C(N)=O)c1,i,-8,2,i,93,94,.,.
Cc1cc(C)c2sc(NC(=O)C3=COCCO3)nc2c1,i,9,0,i,100,107,.,.
O=[N+]([O-])c1ccc(N2CCN(CC3CCCCC3)CC2)cc1,i,7,315,i,104,107,.,.
COc1ccc(C(=O)COc2ccc(F)cc2)c(O)c1C,i,6,13,i,104,100,.,.
COCC(=O)N(C)c1nnc(-c2cnc(C)cn2)s1,i,2,4,6.4*,103,103,59*,-55*
CCN1CCc2c(sc(N)c2C#N)C1,i,4,-11,i,93,76,37*,-39*
CS(=O)(=O)Nc1ccc(C(=O)Nc2ccc(S(=O)(=O)N3CCCC3)cc2)cc1,i,0,5,i,102,109,.,.
Cc1nc2ccccn2c1C(=O)N/N=C/c1cc(C)n(-c2ccc(Br)cc2)c1C,i,9,9,i,113,99,18*,i
Cc1c(C(=O)Nc2ccncc2)sc2nc(-c3ccccc3)cn12,i,-6,4,i,99,87,30*,-32*
Cc1ccc(C)c(N2CCN(C3CCCCC3NS(=O)(=O)c3ccccc3)CC2)c1 (configuration not stated),i,-7,-8,6.3*,98,97,16*,i
COCCCNC(=S)N(CCO)Cc1cc2cc3c(cc2[nH]c1=O)OCO3,i,9,-4,i,104,108,.,.
CCOC(=O)c1ccc2nc(C)cc(Nc3cccc(C(=O)O)c3)c2c1,i,-3,-1,i,107,102,27*,-25*
CN(C)CC#CCC(O)(c1ccccc1)c1ccccc1,i,21,11,i,119,116,.,.
N#CC(C#N)=C1c2cc(S(=O)(=O)NCCO)ccc2-c2ccc(S(=O)(=O)NCCO)cc21,i,-16,13,9.5*,87,90,54*,-52*
COCCNc1nc(-c2ccccc2)nc2ccccc12,i,-9,0,i,107,89,31*,-36*
COc1cccc(C(=O)Nc2cc(-c3cn4cccnc4n3)ccc2C)c1,i,-5,-3,i,85,97,.,.
Oc1ccccc1-c1cc(-c2ccc(F)cc2)n[nH]1,i,3,-12,i,107,101,.,.
COc1ccc(C(=O)CNC2=NCCC2)cc1,i,3,-7,8.2*,102,102,57*,-47*
Cc1csc(NC(=O)c2ccccc2O)n1,i,4,-11,i,105,108,.,.
SMILES,CHT inh,MEKK2mut PB1 HTS,Mot1-301 SUMO,CHT PAM,MEKK3 PB1 HTS,MEKK2wt PB1 HTS,CHT act confirm,HEK293 MP dye
N#Cc1c(N)sc(=S)c2c1CCN(Cc1ccccc1)C2,i,-3,.,i,89,88,.,.
CCn1c(C)[n+](Cc2ccccc2)c2ccc(C(=O)OC)cc21,i,4,-4,10*,103,106,27*,-67*
COc1cnc(-c2ccccn2)nc1NC(C)C,i,-17,16,7.8*,93,92,27*,-58*
Cc1[nH]c2ccccc2c1/C=N/NC(N)=S,i,6,5,i,102,108,.,.
N#Cc1ccc(OCC(O)CN2CCC(C(O)(c3ccccc3)c3ccccc3)CC2)cc1 (configuration not stated),i,10,-12,i,108,130,.,.
COc1ccc(C(=O)CSc2ccc(-c3ccccc3)nn2)cc1,i,6,9,i,95,97,.,.
O/N=C/c1ccnc(SCc2ccc(Cl)cc2)n1,i,-32,4,i,62,67,.,.
CCC[n+]1c(C)sc2c(OC)ccc(OC)c21,i,-1,-18,12*,111,105,47*,i
COc1ccc(OC)c2c(C)cc(N3CCCN(C)CC3)nc12,i,7,8,8*,101,108,46*,-74*
CN(C)c1ccc2c3c(ccc(N(C)C)c13)COC2,i,5,5,15*,104,109,24*,-31*
CCOc1ccc(NC(=O)Nc2cnccn2)cc1,i,-13,-14,i,101,91,.,.
COc1cccc(C=Nc2cc(C)cc(C)c2)c1O,i,0,10,i,102,101,.,.
CC1CCN(C(=O)c2cc(Cl)ccc2NC(=O)c2ccco2)CC1,i,1,-17,i,103,101,.,.
O=C(CN1CCN(c2ccccn2)CC1)Nc1ccc(F)cc1,i,1,1,i,105,101,.,.
CCNS(=O)(=O)c1cc(-c2nnc(OC)c3ccccc23)ccc1C,i,13,0,7.7*,107,112,-11,i
CCN1CCCC(Sc2nc3c([nH]2)c(=S)n(C)c(=O)n3C)C1 (configuration not stated),i,7,-6,i,103,104,29*,-26*
CCOC(=O)N1CCN(Cc2nc(N)nc(Nc3ccc(C)cc3C)n2)CC1,i,-9,.,i,97,89,.,.
